Key:
Assay in all cases: DAPPL (digital affinity profiling via proximity ligation, sequencing); 10 mM Tris-HCl pH 7.5, 50 mM NaCl, 1 mM DTT, 4% glycerol, room temperature, 30 min; GST-TFs on glutathione beads, 16-mer random dsDNA library, 0.1% formaldehyde crosslink after washing; high values mean tight binding
Conditions in all cases: protein: recombinant; tags: N-terminal GST; dsDNA, one strand shown
[1] = molecular target: T1, FLI1 (Homo sapiens, UniProt Q01543 1-452)
T1 sequence: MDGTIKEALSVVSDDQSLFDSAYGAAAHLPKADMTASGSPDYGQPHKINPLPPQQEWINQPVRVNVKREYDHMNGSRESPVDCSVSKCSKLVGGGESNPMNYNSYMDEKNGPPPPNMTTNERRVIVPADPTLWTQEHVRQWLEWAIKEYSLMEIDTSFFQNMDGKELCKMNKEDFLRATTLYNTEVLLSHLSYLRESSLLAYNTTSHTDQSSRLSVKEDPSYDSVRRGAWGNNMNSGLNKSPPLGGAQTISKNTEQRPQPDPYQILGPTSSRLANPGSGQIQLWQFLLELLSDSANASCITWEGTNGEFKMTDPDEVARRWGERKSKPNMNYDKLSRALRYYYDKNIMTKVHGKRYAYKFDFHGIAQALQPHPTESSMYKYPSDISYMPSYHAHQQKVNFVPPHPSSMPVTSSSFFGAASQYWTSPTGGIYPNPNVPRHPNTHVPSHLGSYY
In short: (§1)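 Binding signal is defined as a hexamer's read frequency for one factor over its frequency for the tag-only sample. To obtain reads, GST-fused human transcription factors were expressed in yeast, captured on glutathione beads, barcoded with DNA and pooled with that sample. Pools met 200 nmole of a 16-mer random double-stranded DNA library in Tris/NaCl/DTT/glycerol buffer for 30 min at room temperature before washing, 0.1% formaldehyde crosslinking, proximity ligation (BsaI/T4 ligase, 1 h, 37 °C), PCR and Illumina NextSeq500 sequencing.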

[2] = molecular target: T2, ELK1 (Homo sapiens, UniProt P19419 1-428)
T2 sequence: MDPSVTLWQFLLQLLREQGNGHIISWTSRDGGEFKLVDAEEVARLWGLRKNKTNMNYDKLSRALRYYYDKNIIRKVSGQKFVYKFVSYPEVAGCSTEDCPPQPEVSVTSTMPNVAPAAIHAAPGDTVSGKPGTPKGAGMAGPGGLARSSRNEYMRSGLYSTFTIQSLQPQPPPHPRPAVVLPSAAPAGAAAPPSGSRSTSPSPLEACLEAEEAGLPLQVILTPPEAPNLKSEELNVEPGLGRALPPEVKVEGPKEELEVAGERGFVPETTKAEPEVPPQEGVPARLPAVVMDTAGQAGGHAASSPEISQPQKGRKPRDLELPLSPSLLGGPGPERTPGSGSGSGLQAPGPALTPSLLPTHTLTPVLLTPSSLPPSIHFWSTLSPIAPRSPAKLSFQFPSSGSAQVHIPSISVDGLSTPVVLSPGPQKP
In short: as §1

[3] = molecular target: T3, ERG (Homo sapiens, UniProt P11308 1-479)
T3 sequence: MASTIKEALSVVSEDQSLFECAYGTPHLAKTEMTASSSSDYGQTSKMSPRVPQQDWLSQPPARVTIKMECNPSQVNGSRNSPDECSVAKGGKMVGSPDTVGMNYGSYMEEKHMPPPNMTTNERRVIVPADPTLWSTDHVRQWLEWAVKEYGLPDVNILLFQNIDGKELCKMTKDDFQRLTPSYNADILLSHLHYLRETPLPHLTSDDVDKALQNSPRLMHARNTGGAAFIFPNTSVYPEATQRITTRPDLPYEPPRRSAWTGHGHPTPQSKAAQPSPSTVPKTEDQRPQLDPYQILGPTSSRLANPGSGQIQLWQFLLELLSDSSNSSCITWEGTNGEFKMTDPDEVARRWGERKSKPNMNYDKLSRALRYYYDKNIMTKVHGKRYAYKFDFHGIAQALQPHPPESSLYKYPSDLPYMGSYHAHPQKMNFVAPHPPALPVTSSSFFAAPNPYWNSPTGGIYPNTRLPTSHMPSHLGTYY
In short: as §1

[4] = molecular target: ELF1 (Homo sapiens, UniProt P32519 1-619)
Sequence of ELF1 (P32519 whole entry): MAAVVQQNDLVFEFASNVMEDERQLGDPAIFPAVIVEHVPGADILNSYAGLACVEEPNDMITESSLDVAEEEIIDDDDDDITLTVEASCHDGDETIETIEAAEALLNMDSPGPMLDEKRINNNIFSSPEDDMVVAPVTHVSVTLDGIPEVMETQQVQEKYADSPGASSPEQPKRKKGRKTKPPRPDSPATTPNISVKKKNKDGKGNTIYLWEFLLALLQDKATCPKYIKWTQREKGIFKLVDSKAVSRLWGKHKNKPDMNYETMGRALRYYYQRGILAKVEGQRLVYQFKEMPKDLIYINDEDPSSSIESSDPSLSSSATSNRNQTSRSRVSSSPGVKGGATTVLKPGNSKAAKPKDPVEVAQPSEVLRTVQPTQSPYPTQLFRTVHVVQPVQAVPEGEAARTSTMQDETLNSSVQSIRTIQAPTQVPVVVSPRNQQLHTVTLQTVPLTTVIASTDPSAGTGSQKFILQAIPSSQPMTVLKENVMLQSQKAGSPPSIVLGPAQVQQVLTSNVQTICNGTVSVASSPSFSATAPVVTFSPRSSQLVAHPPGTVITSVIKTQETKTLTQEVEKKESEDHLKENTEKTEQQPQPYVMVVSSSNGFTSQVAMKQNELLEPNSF
In short: as §1

[5] = molecular target: SPI1 (Homo sapiens, UniProt P17947 1-270)
In short: as §1

[6] = molecular target: SPIB (Homo sapiens, UniProt Q01892 1-262)
Sequence of SPIB (Q01892 whole entry): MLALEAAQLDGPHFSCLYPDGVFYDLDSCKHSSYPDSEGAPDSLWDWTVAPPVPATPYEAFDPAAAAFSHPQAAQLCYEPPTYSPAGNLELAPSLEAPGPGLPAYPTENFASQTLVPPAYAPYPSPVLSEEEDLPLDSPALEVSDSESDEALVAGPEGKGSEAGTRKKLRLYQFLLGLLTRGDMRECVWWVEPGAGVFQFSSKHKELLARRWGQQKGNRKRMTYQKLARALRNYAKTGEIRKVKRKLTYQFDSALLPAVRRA
In short: as §1

[7] = molecular target: T4, ELK3 (Homo sapiens, UniProt P41970 1-407)
T4 sequence: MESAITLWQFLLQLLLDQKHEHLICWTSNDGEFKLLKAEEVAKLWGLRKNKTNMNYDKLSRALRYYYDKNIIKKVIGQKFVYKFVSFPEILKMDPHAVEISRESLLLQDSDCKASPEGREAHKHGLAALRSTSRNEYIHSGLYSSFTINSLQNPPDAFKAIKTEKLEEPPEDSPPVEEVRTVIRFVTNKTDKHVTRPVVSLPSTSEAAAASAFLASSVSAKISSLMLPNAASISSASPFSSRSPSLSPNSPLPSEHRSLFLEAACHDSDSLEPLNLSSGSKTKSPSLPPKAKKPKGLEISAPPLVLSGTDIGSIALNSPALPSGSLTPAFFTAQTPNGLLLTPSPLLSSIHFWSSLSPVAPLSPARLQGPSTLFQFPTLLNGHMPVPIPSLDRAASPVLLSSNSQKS
In short: as §1

[8] = molecular target: ETV5 (Homo sapiens, UniProt P41161 1-510)
Sequence of ETV5 (P41161 whole entry): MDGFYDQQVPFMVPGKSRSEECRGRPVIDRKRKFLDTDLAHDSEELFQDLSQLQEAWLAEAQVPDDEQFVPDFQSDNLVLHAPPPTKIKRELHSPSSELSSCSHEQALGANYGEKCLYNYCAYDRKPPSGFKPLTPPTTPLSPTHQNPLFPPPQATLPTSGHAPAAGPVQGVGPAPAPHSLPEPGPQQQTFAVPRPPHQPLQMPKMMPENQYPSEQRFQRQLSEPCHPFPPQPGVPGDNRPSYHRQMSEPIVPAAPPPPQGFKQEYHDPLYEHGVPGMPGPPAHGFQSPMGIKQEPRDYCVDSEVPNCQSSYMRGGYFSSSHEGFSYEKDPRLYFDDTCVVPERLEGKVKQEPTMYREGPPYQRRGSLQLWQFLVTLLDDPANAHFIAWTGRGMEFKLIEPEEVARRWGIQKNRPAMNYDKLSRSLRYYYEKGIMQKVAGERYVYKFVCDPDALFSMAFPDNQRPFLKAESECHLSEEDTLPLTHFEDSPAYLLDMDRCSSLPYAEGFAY
In short: as §1

[9] = molecular target: T5, SPIC (Homo sapiens, UniProt Q8N5J4 1-248)
T5 sequence: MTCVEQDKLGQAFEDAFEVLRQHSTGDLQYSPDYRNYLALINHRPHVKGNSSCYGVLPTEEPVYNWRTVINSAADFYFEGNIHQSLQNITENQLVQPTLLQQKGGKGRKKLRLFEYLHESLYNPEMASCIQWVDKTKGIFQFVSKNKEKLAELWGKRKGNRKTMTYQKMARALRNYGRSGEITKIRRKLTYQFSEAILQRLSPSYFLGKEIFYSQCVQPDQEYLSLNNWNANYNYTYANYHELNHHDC
In short: as §1

[10] = molecular target: T6, ERF (Homo sapiens, UniProt P50548 1-548)
T6 sequence: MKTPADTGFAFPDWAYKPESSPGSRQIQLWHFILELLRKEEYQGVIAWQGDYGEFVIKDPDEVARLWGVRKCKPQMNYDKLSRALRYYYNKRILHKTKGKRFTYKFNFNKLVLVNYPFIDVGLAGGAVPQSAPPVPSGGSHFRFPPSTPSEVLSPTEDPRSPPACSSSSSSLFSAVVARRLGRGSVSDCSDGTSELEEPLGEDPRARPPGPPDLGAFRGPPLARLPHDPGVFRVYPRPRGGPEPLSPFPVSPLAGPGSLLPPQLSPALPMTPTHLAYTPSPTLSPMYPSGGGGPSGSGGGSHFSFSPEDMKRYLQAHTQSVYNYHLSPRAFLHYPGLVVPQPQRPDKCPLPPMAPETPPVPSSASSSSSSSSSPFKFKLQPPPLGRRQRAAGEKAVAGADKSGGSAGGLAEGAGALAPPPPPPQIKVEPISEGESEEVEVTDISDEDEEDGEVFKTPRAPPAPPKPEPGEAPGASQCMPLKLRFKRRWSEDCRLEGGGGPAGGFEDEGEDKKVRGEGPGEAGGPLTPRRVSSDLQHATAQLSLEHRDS
In short: as §1

[11] = molecular target: T7, ETV3L (Homo sapiens, UniProt Q6ZN32 1-361)
T7 sequence: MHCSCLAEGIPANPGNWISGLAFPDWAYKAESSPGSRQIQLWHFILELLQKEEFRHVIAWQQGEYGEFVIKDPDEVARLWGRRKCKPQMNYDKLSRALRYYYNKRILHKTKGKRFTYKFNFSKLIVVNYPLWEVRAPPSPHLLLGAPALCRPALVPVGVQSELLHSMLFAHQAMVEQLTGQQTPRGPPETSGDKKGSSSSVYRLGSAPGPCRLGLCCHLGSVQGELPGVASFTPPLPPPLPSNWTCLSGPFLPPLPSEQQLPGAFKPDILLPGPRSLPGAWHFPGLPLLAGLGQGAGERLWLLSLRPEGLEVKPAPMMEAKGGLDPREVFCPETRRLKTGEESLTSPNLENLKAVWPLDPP
In short: as §1

[12] = molecular target: T8, ETS2 (Homo sapiens, UniProt P15036 1-469)
T8 sequence: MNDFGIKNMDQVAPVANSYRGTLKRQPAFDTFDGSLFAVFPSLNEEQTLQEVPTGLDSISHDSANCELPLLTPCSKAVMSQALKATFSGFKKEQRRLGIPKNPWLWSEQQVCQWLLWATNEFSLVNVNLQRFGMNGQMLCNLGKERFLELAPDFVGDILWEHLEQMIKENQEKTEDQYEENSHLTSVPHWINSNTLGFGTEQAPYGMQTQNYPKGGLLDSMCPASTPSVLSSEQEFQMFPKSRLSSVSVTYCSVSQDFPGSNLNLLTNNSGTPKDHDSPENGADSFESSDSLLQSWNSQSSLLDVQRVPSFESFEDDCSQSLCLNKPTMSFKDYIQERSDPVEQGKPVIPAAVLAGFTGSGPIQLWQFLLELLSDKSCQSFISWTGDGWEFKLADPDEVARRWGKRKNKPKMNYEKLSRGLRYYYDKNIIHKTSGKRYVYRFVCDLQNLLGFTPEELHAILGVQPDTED
In short: as §1

[13] = molecular target: T9, ETV3 (Homo sapiens, UniProt P41162-2 1-143)
T9 sequence: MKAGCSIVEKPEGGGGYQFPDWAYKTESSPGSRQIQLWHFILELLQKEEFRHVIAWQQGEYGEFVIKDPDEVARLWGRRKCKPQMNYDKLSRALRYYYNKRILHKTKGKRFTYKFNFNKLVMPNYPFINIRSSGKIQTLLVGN
In short: as §1

[14] = molecular target: T10, EHF (Homo sapiens, UniProt Q9NZC4 1-300)
T10 sequence: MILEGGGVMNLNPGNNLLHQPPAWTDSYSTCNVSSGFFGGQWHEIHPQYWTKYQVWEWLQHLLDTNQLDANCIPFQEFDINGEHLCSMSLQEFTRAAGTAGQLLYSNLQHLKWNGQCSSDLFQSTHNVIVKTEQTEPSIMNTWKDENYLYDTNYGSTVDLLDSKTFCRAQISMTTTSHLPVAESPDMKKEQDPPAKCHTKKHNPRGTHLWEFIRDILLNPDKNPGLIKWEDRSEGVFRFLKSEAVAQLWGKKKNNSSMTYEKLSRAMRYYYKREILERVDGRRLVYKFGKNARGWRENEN
In short: as §1

[15] = molecular target: T11, FEV (Homo sapiens, UniProt Q99581 1-238)
T11 sequence: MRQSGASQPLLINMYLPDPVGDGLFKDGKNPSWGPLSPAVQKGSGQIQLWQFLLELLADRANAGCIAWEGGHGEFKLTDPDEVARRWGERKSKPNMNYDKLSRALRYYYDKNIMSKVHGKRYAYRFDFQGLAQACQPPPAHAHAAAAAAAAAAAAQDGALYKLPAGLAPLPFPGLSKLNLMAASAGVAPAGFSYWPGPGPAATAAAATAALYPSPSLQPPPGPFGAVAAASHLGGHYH
In short: as §1

[16] = molecular target: ELF4 (Homo sapiens, UniProt Q99607 1-663)
Sequence of ELF4 (Q99607 whole entry): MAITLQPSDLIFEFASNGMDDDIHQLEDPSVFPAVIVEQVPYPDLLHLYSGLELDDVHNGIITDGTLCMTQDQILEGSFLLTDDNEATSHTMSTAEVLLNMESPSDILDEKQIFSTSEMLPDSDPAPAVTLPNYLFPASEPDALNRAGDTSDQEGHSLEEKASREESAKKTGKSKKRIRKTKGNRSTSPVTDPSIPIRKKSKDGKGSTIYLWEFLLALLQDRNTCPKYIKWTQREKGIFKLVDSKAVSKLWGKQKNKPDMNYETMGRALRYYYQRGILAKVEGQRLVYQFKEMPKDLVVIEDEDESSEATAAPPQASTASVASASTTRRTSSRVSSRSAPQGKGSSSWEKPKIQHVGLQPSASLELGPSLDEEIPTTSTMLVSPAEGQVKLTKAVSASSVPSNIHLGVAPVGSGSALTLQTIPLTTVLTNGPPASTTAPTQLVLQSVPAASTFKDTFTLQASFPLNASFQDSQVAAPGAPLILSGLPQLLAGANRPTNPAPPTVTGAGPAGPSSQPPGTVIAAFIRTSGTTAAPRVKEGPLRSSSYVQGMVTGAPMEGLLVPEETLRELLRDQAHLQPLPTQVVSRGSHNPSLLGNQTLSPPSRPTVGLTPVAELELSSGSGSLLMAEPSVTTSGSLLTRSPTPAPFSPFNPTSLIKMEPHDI
In short: as §1

[17] = molecular target: ETV1 (Homo sapiens, UniProt P50549 1-477)
Sequence of ETV1 (P50549 whole entry): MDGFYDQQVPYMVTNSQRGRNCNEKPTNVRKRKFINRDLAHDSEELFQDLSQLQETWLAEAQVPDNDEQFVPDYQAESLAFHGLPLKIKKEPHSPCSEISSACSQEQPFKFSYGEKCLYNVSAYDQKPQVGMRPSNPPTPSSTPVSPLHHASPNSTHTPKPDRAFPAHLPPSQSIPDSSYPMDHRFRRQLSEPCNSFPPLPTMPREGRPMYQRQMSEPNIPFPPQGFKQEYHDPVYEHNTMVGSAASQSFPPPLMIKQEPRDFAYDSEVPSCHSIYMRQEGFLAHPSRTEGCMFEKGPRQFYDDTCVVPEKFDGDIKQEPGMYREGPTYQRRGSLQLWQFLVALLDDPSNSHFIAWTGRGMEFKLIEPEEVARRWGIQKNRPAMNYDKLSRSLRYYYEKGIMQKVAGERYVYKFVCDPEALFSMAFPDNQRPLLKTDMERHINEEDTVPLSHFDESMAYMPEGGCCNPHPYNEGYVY
In short: as §1

[18] = molecular target: ETV6 (Homo sapiens, UniProt P41212 1-452)
Sequence of ETV6 (P41212 whole entry): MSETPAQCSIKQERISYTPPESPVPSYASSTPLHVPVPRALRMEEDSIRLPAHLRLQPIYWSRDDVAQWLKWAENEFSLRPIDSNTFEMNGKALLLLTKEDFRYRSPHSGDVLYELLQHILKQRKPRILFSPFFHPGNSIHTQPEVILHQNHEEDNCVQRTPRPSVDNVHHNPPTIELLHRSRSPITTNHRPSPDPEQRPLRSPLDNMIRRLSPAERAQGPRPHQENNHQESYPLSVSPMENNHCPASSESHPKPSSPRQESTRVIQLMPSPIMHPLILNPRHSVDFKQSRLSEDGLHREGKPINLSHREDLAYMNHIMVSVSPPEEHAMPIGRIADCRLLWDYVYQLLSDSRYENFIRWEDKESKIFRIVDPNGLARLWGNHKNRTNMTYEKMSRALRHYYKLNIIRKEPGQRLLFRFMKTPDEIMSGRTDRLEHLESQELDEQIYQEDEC
In short: as §1

Sequence	binding signal [1]	binding signal [2]	binding signal [3]	binding signal [4]	binding signal [5]	binding signal [6]	binding signal [7]	binding signal [8]	binding signal [9]	binding signal [10]	binding signal [11]	binding signal [12]	binding signal [13]	binding signal [14]	binding signal [15]	binding signal [16]	binding signal [17]	binding signal [18]
GTTGCG	1 fold enrichment (6-mer frequency, TF over GST control)	1.04 fold enrichment (6-mer frequency, TF over GST control)	1.09 fold enrichment (6-mer frequency, TF over GST control)	1.02 fold enrichment (6-mer frequency, TF over GST control)	1.02 fold enrichment (6-mer frequency, TF over GST control)	1.15 fold enrichment (6-mer frequency, TF over GST control)	1.01 fold enrichment (6-mer frequency, TF over GST control)	1.07 fold enrichment (6-mer frequency, TF over GST control)	1.23 fold enrichment (6-mer frequency, TF over GST control)	1.14 fold enrichment (6-mer frequency, TF over GST control)	1.06 fold enrichment (6-mer frequency, TF over GST control)	1.07 fold enrichment (6-mer frequency, TF over GST control)	1.07 fold enrichment (6-mer frequency, TF over GST control)					
AGTGAC	1.07 fold enrichment (6-mer frequency, TF over GST control)	1 fold enrichment (6-mer frequency, TF over GST control)	1.1 fold enrichment (6-mer frequency, TF over GST control)		1.33 fold enrichment (6-mer frequency, TF over GST control)	1.04 fold enrichment (6-mer frequency, TF over GST control)		1.05 fold enrichment (6-mer frequency, TF over GST control)	1.04 fold enrichment (6-mer frequency, TF over GST control)		1.1 fold enrichment (6-mer frequency, TF over GST control)		1.1 fold enrichment (6-mer frequency, TF over GST control)	1.08 fold enrichment (6-mer frequency, TF over GST control)	1.11 fold enrichment (6-mer frequency, TF over GST control)	1.05 fold enrichment (6-mer frequency, TF over GST control)	1.03 fold enrichment (6-mer frequency, TF over GST control)	1.11 fold enrichment (6-mer frequency, TF over GST control)

From article PMC7862700, “An all-to-all approach to the identification of sequence-specific readers for epigenetic DNA modifications on cytosine”
